Assay [1] in a line: resazurin metabolic signal in HepG2 cells – cell-based, resazurin fluorescence, 24 h, PK04 Diversity Set, profiling panel (AID 1172). As to conditions: HepG2 viability, higher = more signal.
Assay [2] in a line: budding yeast growth changes without added modifier – OD600, strain BY4716, 24 h, basal condition, primary screen (AID 1173). As to conditions: S. cerevisiae BY4716 growth, OD600, 24 h; higher = more signal, called active from +8 up or from −8 down.
The nature of assay [3]: viability profiling in MM1S myeloma cells – cell-based, resazurin fluorescence, basal, 24 h, PK04 Diversity Set, profiling panel (AID 1174).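 Note: MM1S multiple myeloma cell line.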 As to conditions: higher = more signal, called active from +8 up or from −8 down.
Assay [4] has as its target Dihydroorotate dehydrogenase (quinone), mitochondrial (Plasmodium falciparum (isolate 3D7)) (UniProt Q08210). Kind of assay: inhibition of P. falciparum DHODH – biochemical, C-terminal His tag, absorbance 600 nm, primary screen (AID 1175).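 Note: recombinant parasite enzyme with a five histidine tag at its C terminus.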 The conditions noted are these: PfDHODH enzyme, DCIP absorbance 600 nm; higher = more signal, called active from +8 up or from −8 down.

Assay [5] is described as follows: inhibition of PAO1 biofilm formation – strain PAO1, LB-PBS medium, absorbance 600 nm, primary screen (AID 1176). As to conditions: P. aeruginosa PAO1 growth/biofilm, A600, 12 h; higher = more signal.
A short description of assay [6]: growth modulation of vineyard yeast isolate – strain RM11-1a, OD600, basal, 24 h, primary screen (AID 1177).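 Note: cultures grown under basal conditions with no added stressor.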 As to conditions: S. cerevisiae RM11-1a growth, OD600, 24 h; higher = more signal, called active from +8 up or from −8 down.
Assay [7] in a line: growth of efflux-deficient E. coli DRC39 – strain DRC39, OD650, 24 h, E. coli filamentation inducers, primary screen (AID 1178).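 Note: growth measured as culture turbidity by optical density at 650 nm.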 As to conditions: E. coli DRC39 acrAB, higher = more signal, called active from +8 up or from −8 down.
Assay [8] is described as follows: growth of efflux-deficient E. coli DRC39 – strain DRC39, OD650, 48 h, E. coli filamentation inducers, primary screen (AID 1179).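 Note: screen aims at cell division blockers that make cells filament.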 The conditions noted are these: E. coli DRC39 delta-acrAB growth, higher = more signal, called active from +8 up or from −8 down.
A short description of assay [9]: viability profiling in RPMI8226 myeloma cells – cell-based, resazurin fluorescence, basal, 24 h, PK04 Diversity Set, profiling panel (AID 1180).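 Note: RPMI8826 multiple myeloma cell line at 5000 cells per well.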 As to conditions: higher = more signal.
Assay [10] concerns the target E3 ubiquitin-protein ligase XIAP (Homo sapiens) (UniProt P98170). As to the kind of experiment: small molecules binding XIAP protein – biophysical, small-molecule microarray, fluorescence 635 nm, primary screen (AID 1181).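 Note: score merges 667 nm emission and signal to noise over triplicate slides.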 The conditions noted are these: higher = more signal.
For assay [11], the system named is XIP peptide (Xip251-270) binding. Kind of assay: XIP fragment 251-270 binding compounds – biochemical, small-molecule microarray, fluorescence 635/667 nm, 0.1 µg/mL protein, primary screen (AID 1182). As to conditions: fluorescent protein binding, 635 nm, higher = more signal, called active from +8 up or from −8 down.
For the next assay, the system named is XIP peptide (Xip251-270). Kind of assay: compounds binding XIP fragment 251-270 – biochemical, small-molecule microarray, fluorescence 635/667 nm, 0.5 µg/mL protein, primary screen (AID 1183). The conditions noted are these: fluorescence 635 nm, higher = more signal.
The nature of assay [12]: blood-stage malaria parasite viability loss – strain 3D7, DAPI fluorescence, 100 nL, primary screen (AID 1184).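 Note: parasites grown inside human red blood cells in medium with human serum.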 The conditions noted are these: P. falciparum 3D7 growth, 3 d, higher = more signal.
Assay [13] deals with Homeobox protein Hox-A13 (Mus musculus) (UniProt Q62424). As to the kind of experiment: disruptors of Hoxa13 oligonucleotide interaction – biochemical, fluorescence polarization, labeled oligonucleotide, primary screen (AID 1185). As to conditions: Hoxa13:DNA binding, 15 min, higher = more signal, called active from +8 up or from −8 down.
A short description of assay [14]: blockers of DNA damage checkpoint Chk1 activation – imaging, HeLa, hydroxyurea, phospho-Chk1 antibody, percent positive cells, primary screen (AID 1186). The conditions noted are these: hydroxyurea-induced phospho-Chk1 immunofluorescence imaging, higher = more signal.
The nature of assay [15]: blockers of DNA damage checkpoint Chk1 activation – imaging, HeLa, hydroxyurea, phospho-Chk1 nuclear intensity, primary screen (AID 1187). As to conditions: hydroxyurea-induced phospho-Chk1 immunofluorescence imaging, higher = more signal.

Among the data in PubChem BioAssay are z-score and composite z-score values, retold here.

SMILES strings stand for the structures. Activity calls are given as the source filed them. Unless noted, the rule behind the calls is not given here.

Sequence of Dihydroorotate dehydrogenase (quinone), mitochondrial (Plasmodium falciparum (isolate 3D7)) (Q08210 whole entry, looked up): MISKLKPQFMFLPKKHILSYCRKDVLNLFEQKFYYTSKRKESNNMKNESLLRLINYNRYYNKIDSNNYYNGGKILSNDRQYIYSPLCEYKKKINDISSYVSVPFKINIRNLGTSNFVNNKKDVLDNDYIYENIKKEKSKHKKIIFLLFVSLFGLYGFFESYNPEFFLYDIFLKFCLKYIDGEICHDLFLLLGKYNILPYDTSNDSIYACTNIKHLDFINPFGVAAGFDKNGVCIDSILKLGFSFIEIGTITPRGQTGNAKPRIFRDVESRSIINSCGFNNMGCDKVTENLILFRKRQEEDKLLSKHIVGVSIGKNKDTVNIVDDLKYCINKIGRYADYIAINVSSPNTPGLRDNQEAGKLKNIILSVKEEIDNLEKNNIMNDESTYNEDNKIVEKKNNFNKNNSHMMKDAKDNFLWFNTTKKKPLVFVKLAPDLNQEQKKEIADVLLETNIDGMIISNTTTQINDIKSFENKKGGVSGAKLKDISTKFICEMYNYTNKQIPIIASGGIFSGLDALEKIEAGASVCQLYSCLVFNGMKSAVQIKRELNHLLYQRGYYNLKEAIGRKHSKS
Sequence of Homeobox protein Hox-A13 (Mus musculus) (Q62424 whole entry, looked up): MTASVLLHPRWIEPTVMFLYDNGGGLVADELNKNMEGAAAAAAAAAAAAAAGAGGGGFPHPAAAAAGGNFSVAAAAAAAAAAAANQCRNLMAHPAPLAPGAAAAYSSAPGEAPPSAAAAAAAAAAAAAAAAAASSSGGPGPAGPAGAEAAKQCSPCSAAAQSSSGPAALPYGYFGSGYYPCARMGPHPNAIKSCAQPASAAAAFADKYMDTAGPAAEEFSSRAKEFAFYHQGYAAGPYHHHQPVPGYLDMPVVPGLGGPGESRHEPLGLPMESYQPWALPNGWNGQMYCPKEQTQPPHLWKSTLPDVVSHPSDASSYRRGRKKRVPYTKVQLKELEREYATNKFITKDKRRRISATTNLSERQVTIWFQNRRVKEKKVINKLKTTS
Sequence of E3 ubiquitin-protein ligase XIAP (Homo sapiens) (P98170 whole entry, looked up, the tested form may be a part): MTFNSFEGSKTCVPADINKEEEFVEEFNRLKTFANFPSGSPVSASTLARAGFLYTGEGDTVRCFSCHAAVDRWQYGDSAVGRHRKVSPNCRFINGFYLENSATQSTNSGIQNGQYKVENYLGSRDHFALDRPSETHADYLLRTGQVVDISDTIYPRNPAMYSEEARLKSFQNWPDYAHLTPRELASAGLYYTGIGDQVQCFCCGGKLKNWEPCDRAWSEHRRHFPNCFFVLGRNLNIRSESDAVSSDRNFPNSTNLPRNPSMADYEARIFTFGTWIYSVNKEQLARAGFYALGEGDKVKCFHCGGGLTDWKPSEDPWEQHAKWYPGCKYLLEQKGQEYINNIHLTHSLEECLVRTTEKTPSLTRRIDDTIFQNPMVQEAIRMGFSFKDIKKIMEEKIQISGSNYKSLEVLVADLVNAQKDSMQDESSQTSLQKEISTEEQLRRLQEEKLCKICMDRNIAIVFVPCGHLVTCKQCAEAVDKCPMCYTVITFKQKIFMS

For `CCCCC[C@H]1OC[C@@]23C=C(Br)[C@@H](CC12)[C@@]1(CO1)C3=O` (stereo not given in full), the z-score was 0.213 in assay [1]; -8.43 (active) in assay [2]; -0.586 (inactive) in assay [3]; 0.248 (inactive) in [5]; -0.984 (inactive) in assay [6]; -0.662 (inactive) in assay [7]. In addition, the z-score in assay [8] is -0.666 (inactive); in [9], -0.0702; in assay [12], 1.66; in assay [13], -2.47 (inactive); in [14], -0.556 (inactive); in [15], -0.245 (inactive). The composite z-score was -0.23 (inactive) in assay [4], 0.144 in assay [10], -0.311 (inactive) in assay [11] and -0.332 in the assay with XIP peptide (Xip251-270).
For the compound `COc1cc(NN2C(C(O)c3cc(OC)c(OC)c(OC)c3)C=CC3C(=O)N(C)C(=O)C32)cc(OC)c1OC` (stereo not given), the z-score in assay [1] was -0.177; in assay [2] it was 0.712 (inactive); in [3], -0.464 (inactive); in assay [5], 0.366 (inactive); in assay [6], 0.276 (inactive); in [7] it was -0.0468 (inactive). The z-score in assay [8] is 0.179 (inactive); in assay [9] it was -0.97; in assay [12], -0.354; in [13] it was -4.51 (inactive); in assay [14], -0.325 (inactive); in assay [15] it was -0.328 (inactive). Further, the composite z-score in assay [4] is -1.27 (inactive); in assay [10], -0.144; in assay [11], 0.248 (inactive); in the assay with XIP peptide (Xip251-270) it was 0.438.
On to `NCCCCCNC(=O)[C@H]1C[C@H]2C(=O)N3CCC[C@H]3C(=O)N2[C@H]1c1cccc(OCCO)c1`, for which the z-score was -1.25 in [1]; -0.0559 (inactive) in [2]; -0.02 (inactive) in assay [3]; -0.252 (inactive) in assay [5]; -0.132 (inactive) in [6]; -0.658 (inactive) in assay [7]. Besides, the z-score in assay [8] was -1.33 (inactive); in assay [9], -0.29; in assay [12], -1.24; in assay [13], -2.47 (inactive); in assay [14], -0.0667 (inactive); in assay [15], 0.53 (inactive). The composite z-score was 0.322 (inactive) in [4], 0.256 in assay [10], 1.19 (inactive) in assay [11] and 0.707 with XIP peptide (Xip251-270).
On to `CCC#CCN(Cc1ccccc1Br)[C@H](/C=C/C1CC1)[C@@H](O)Cc1ccccc1`, for which the z-score was 2.23 in assay [1]; -3.06 (inactive) in [2]; 1.93 (inactive) in assay [3]; 0.686 (inactive) in [5]; -2.7 (inactive) in [6]; 1.96 (inactive) in [7]. Further, the z-score was 0.706 (inactive) in assay [8]; 0.329 in [9]; -3.17 in [12]; -0.634 (inactive) in assay [13]; -0.887 (inactive) in [14]; -0.875 (inactive) in assay [15]. For the same compound, the composite z-score is -0.769 (inactive) in assay [4], -0.144 in [10], -0.243 (inactive) in assay [11] and 0.0059 with XIP peptide (Xip251-270).
For the compound `CCOC(=O)C1=C[C@@H](c2ccccc2)N(S(=O)(=O)c2ccc(C)cc2)[C@H]1c1ccc(OC)cc1`, the z-score was -0.664 in assay [1]; 1.11 (inactive) in [2]; -1.01 (inactive) in assay [3]; 0.0236 (inactive) in assay [5]; 0.409 (inactive) in [6]; -1.06 (inactive) in [7]. Besides, the z-score in assay [8] is -0.834 (inactive); in [9], -1.24; in assay [12], -1.84; in assay [13], 0.842 (inactive); in assay [14], -0.0622 (inactive); in [15], -0.614 (inactive). The composite z-score in [4] is -0.668 (inactive); in assay [10], -0.0428; in [11] it was 0.138 (inactive); in the assay on XIP peptide (Xip251-270), 0.599.
Take `COCCOC(=O)N1C(=O)[C@@]2(c3cc(C#CC4=CCCCC4)ccc31)[C@H](c1ccccc1OCCO)N1[C@H](c3ccccc3)[C@H](c3ccccc3)OC(=O)[C@H]1[C@@H]2C(=O)NC[C@H](O)c1ccccc1`: the z-score in assay [1] is -1.14; in assay [2] it was 0.861 (inactive); in assay [3] it was -2.19 (inactive); in [5], 1.92 (inactive); in assay [6], 2.08 (inactive); in assay [7] it was -0.609 (inactive). For the same compound, the z-score in assay [8] is -0.255 (inactive); in [9], -3.52; in assay [12], -1.93; in [13] it was 0.449 (inactive); in assay [14], 0.0064 (inactive); in [15], -0.175 (inactive). Also, the composite z-score is -0.158 (inactive) in assay [4], -0.0476 in assay [10], 1.57 (inactive) in assay [11] and 0.742 in the assay with XIP peptide (Xip251-270).
`CCCNC(=O)[C@@]1(Sc2ccc(C)cc2)CC(=O)N(C2Cc3ccccc3C2)[C@@H]1c1ccc(CO)cc1I`: the z-score is -0.463 in [1]; -2.31 (inactive) in assay [2]; -1.67 (inactive) in [3]; 0.518 (inactive) in [5]; -0.564 (inactive) in assay [6]; 0.599 (inactive) in assay [7]. Moreover, the z-score in assay [8] was -0.0019 (inactive); in assay [9], -1.55; in [12], 0.441; in assay [13], -2.68 (inactive); in assay [14], 0.34 (inactive); in [15] it was 0.78 (inactive). Also, the composite z-score in assay [4] is -0.141 (inactive); in assay [10] it was -0.0286; in assay [11], 0.0241 (inactive); in the assay on XIP peptide (Xip251-270) it was 0.733.
Take `C=CC[C@@]1(C(=O)NCCCOC)N=C(c2ccc(OCCCO)cc2)O[C@@H]1c1ccccc1`: the z-score in [1] was -0.843; in assay [2], -1.85 (inactive); in [3], -0.203 (inactive); in [5], -0.375 (inactive); in [6] it was -1.27 (inactive); in assay [7], -0.12 (inactive). In addition, the z-score was 1.13 (inactive) in assay [8]; -0.1 in [9]; -1.95 in assay [12]; -4.75 (inactive) in assay [13]; -0.339 (inactive) in assay [14]; -0.343 (inactive) in [15]. Further, the composite z-score in assay [4] is -1.65 (inactive); in assay [10], 0.065; in assay [11], 1.42 (inactive); in the assay with XIP peptide (Xip251-270), 0.805.
In the case of `COc1ccc([Si](C)(C)[C@@H]2[C@@H](CC(=O)N3Cc4ccccc4C[C@H]3CO)O[C@]3(C(=O)N(Cc4ccc(N5C(=O)c6cccc7cccc5c67)cc4)c4ccccc43)[C@H]2C)cc1`, the z-score in [1] is -0.542; in [2] it was -0.551 (inactive); in assay [3] it was -0.717 (inactive); in assay [5], 1 (inactive); in [6], 1.15 (inactive); in assay [7], 0.384 (inactive). Besides, the z-score in [8] was 0.403 (inactive); in assay [9] it was -0.221; in assay [12], -0.962; in [13], -1.98 (inactive); in assay [14], 0.143 (inactive); in assay [15] it was 0.973 (inactive). For the same compound, the composite z-score is -2.41 (inactive) in [4], -0.0773 in assay [10], 0.685 (inactive) in assay [11] and 0.747 with XIP peptide (Xip251-270).
In the case of `COC(=O)C1=CC(CCCO)=CC(c2ccc(CN3CCCC3)cc2)N(Cc2cccc(OC(F)(F)F)c2)C=C1C(=O)OC` (stereo not given), the z-score in assay [1] is -0.721; in [2], -1.54 (inactive); in assay [3] it was -0.728 (inactive); in [5], -0.407 (inactive); in [6] it was -0.287 (inactive); in assay [7] it was 0.509 (inactive). For the same compound, the z-score in assay [8] is 0.701 (inactive); in assay [9] it was -0.529; in [12], -2.09; in assay [13], -5.07 (inactive); in [14] it was -0.268 (inactive); in [15], -0.184 (inactive). In addition, the composite z-score in assay [4] was -2.65 (inactive); in [10], 0.166; in assay [11] it was 1.68 (inactive); in the assay with XIP peptide (Xip251-270), 0.677.
